Screening results from PubChem BioAssay.
In the library only some 8.7% were active in any assay of this set; here they are far more common.
AMA1 RON2 block: AMA1-RON2 (P. falciparum) interaction inhibition; AlphaScreen AMA1-biotinylated RON2 peptide binding; Potency, µM (doses to about 58.2 µM), without a hit: top-dose activity change, negative = inhibition, actives largely listed as inhibitors; 360,000 tested, 0.2% active; AID 720542;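 also: 0% = vehicle wells and -100% = peptide control; nearly all actives have a fitted effect of over 45% in size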
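AMA1 (3D7) with his tag at 25 nM final met compounds first, then biotinylated RON2 peptide at 25 nM; detection used donor plus acceptor beads, 10 µg/mL apiece, read by AlphaScreen after 30 min at room temperature.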
Pf growth 96h: inhibits malaria parasite growth, 96 h. Potency, µM (doses to about 28.7 µM), inactives show at the top dose activity change, negative = inhibition, most hits filed as inhibitors. AID 504834. 320,000 tested, 6.9% active. P. falciparum luciferase reporter growth, 96 h
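P. falciparum expressing integrated firefly luciferase, in erythrocytes at 2% hematocrit, 0.05% parasitemia, incubated with compounds 96 h at 37 C, 5% CO2. Growth inhibition read as loss of luminescence; two-generation exposure targets delayed-death apicoplast inhibitors.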
VACV mCherry inh: inhibitors of vaccinia virus infection (mCherry reporter signal) | Vaccinia virus mCherry reporter infection, fluorescence | Potency, µM (doses to about 36.5 µM), for the others: at the highest dose activity change, negative = inhibition, most hits filed as inhibitors | 310,000 tested, 0.63% active | AID 720579; calls by dose curve; tested in A549 cells; also: nearly all actives have a fitted effect of over 35% in size
Pf growth 48h: inhibits P. falciparum growth in the first generation, 48 h; Potency, µM (highest dose often 28.7 µM), for inactives: at the top dose activity change, negative = inhibition, hits mostly inhibitors; P. falciparum luciferase growth in erythrocytes, 48 h; 310,000 tested, 5.9% active
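Compounds are pin-transferred into medium, infected erythrocytes (2% hematocrit, 0.1% parasitemia final) are added, and plates sit one parasite generation at 37 C in 5% CO2. Detection reagent is then added and luminescence measured.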
VACV Venus inh: inhibitors of vaccinia virus (Venus reporter); Vaccinia virus Venus reporter expression, fluorescence; Potency, µM (titrated, usually from 36.5 µM), for inactives: at the highest dose activity change, negative = inhibition, most hits filed as inhibitors; 330,000 tested, 0.46% active; calls by dose curve; tested in A549 cells; also: nearly all actives have a fitted effect of over 30% in size
The depositor's hits bear a star; i = inactive; ? = inconclusive; / = not tested or not shown; [ ] = dose if it differs, or a comment. Unless noted, calls follow the shape of the dose curve; as a rule, active = well fitted curve in the direction sought with a large enough effect; inconclusive = small, poorly fitted or top-dose-only effect, or another doubt; inactive = no such curve, though single readings can be large; an effect the other way counts as inactive or inconclusive. Unless noted, % is scaled to controls: 0 for no effect and ±100 for the full control effect; potency is read from the fitted curve at half-maximal effect.

SMILES | AMA1 RON2 block | Pf growth 96h | VACV mCherry inh | Pf growth 48h | VACV Venus inh
COc1ccc(C(CNC(=O)c2ccc(OCc3c(C)noc3C)cc2)N2CCCC2)cc1 (stereo not given) | 5% | 3.7µM* | / | 4.7µM* | /
COc1ccc(-c2nc(CSCC(=O)NCc3ccccc3Cl)c(C)o2)cc1OC | / | / | -3% | / | -18%
CCn1cc([N+](=O)[O-])c(C(=O)N2CCCC2)n1 | -3% | / | / | 20% | /
Cc1cc2c3c(c1C)C1(C(=O)N3C(C)(C)CC2C)C(C#N)=C(N)Oc2n[nH]c(C)c21 (stereo not given) | -9% | 12% | / | ? | /
COc1ccc(CN2C(=O)C(NC(=O)c3ccc(C)cc3)(C(F)(F)F)N=C2c2ccccc2)cc1 (stereo not given) | / | / | 8% | / | 2%
COc1ccccc1Nc1ccc2c(O)cc(S(=O)(=O)O)cc2c1 | 20µM* | / | -24% | / | -19%
CCOC(=O)[C@H](CCc1ccccc1)N[C@@H](C)C(=O)N1C(=O)N(C)C[C@H]1C(=O)O | / | 10% | / | -14% | /
CCCCOc1ccc(CCN)cc1Cl | -29% | 31% | -17% | 5% | -6%
CCOc1ccccc1NC(=O)c1c(NC(=O)C(C)Oc2ccc(Cl)cc2)sc2c1CCCCC2 (stereo not given) | / | / | -12% | / | 0%
CCC(COC)NC(=O)CCc1nnc(Cc2c[nH]c3ccccc23)o1 (stereo not given) | -1% | 13µM* | / | 6% | /
CC(=O)Nc1ccc(-c2nnc(SCC(=O)NCc3ccco3)n2C)cc1 | 28% | 6.6µM* | -11% | / | -11%
Brc1cccc(-c2nnn3c2nc(N2CCCCC2)c2ccccc23)c1 | / | / | -4% | / | -6%
CC(C)(C)C(=O)Nc1ccccc1C(=O)OCc1cc(=O)n2ccsc2n1 | / | / | -4% | / | -1%
CCn1cc(C(=O)N2CCc3ccccc32)c(=O)c2cc(S(=O)(=O)N(C)C3CCCCC3)ccc21 | 1% | ? | -12% | 12µM* | -5%
COc1cccc(N2CCN(C3C(=O)c4ccccc4N3C(C)=O)CC2)c1 (stereo not given) | / | / | -5% | / | -7%
Cc1onc(-c2c(Cl)cccc2Cl)c1C(=O)N1CCc2ccccc21 | -11% | 0% | / | 8.3µM* | /
CC1=C(/C=C/C(C)=C\C=C\C(C)=C\C=C\C=C(C)\C=C\C=C(C)\C=C\C2=C(C)C[C@@H](O)CC2(C)C)C(C)(C)C[C@H](O)C1 | / | 7.6µM* | / | 15µM* | /
CCCCN1C(=O)C2ON(c3ccccc3C)C(c3ccco3)C2C1=O (stereo not given) | -7% | 85% | -10% | 13µM* | -19%
COc1ccc(C2=C(N)c3ccccc3C2=O)cc1 | -13% | 10µM* | -23% | -5% | -9%
COc1ccc(C(=O)C[n+]2cccc(C)c2C)cc1[N+](=O)[O-] | -1% | 6% | i | 7.4µM* | -5%
CCN1CCc2c(sc(NC(=O)C3COc4ccccc4O3)c2C(N)=O)C1 (stereo not given) | 0% | -7% | -17% | 33% | ?
O=C(C1=C(c2ccccc2)C(=O)c2ccccc2C1=O)c1ccccc1 | ? | 28% | ? | 1.5µM* | -13%
CCN(CC)c1ccc(/C=C/c2ccccn2)cc1 | / | / | 1% | / | i
C=C(C)Cc1c(C)c(C#N)c2nc3ccccc3n2c1NCCCN(C)C | 12% | 9.3µM* | -12% | ? | -8%
COc1ccccc1/C=C/C(=O)c1c2c(c(C)[nH]c1=O)CCCC2 | 5% | ? | ? | ? | 11µM*
SMILES | AMA1 RON2 block | Pf growth 96h | VACV mCherry inh | Pf growth 48h | VACV Venus inh
COCCNc1nc2c(c(=O)n(C)c(=O)n2C)n1Cc1c(F)cccc1Cl | / | / | -23% | / | -15%
CCn1c(=O)c2cc(C(=O)NCc3cccs3)sc2c2ccccc21 | 0% | 2.3µM* | 10% | 57% | -9%
CCCCCCCNC(=O)C1(CC2CC(c3cccc(Br)c3)=NO2)CCN(C(=O)c2ccccc2)CC1 (stereo not given) | -13% | ? | i | 13µM* | ?
Cc1cc(C)cc(N(CC(=O)NCc2ccc(F)cc2)C(=O)CCC(=O)Nc2ccccn2)c1 | -2% | -3% | -23% | 13µM* | -14%
COc1ccc(C(=O)N2CCc3cc(OC)c(OC)cc3C2c2ccc(OC)c(OC)c2)cc1OC (stereo not given) | -5% | 6.6µM* | -19% | 13µM* | -5%
O=C(c1ccccc1F)N1CCN(S(=O)(=O)c2ccc3c(c2)OCCO3)CC1 | 8% | 9.3µM* | / | / | /
Cc1cccc(NCc2nc3ccccc3n2CCOc2ccccc2C)c1 | / | / | -23% | / | -25%
COc1ccc(Cc2nnc(NC(=O)C3CC(=O)N(c4ccccc4)C3)s2)cc1OC (stereo not given) | -24% | 2.9µM* | -17% | 0% | -9%
O=C(O)CCC(=O)N1CCc2cc(S(=O)(=O)NCCc3ccc(Cl)cc3)ccc21 | 18% | ? | / | 9% | /
Nc1ccc(Cc2ccc(C=O)cc2)cc1 | / | / | i | / | -15%
Cc1ccc(NC(=O)c2ccc3c(O)c(S(=O)(=O)c4ccc(Cl)cc4)c(=O)[nH]c3c2)cc1 | / | / | -12% | / | -2%
COc1cccc(C(=O)Nc2cccc(OCc3cc(=O)n4cc(C)ccc4n3)c2)c1 | / | / | i | / | -17%
CCN1CCCC1CN(Cc1cc2ccc(C)cc2[nH]c1=O)C(=S)Nc1cccc(OC)c1 (stereo not given) | -10%[11.6 µM] | 15% | -4% | 10µM* | ?
O=C1c2oc3ccccc3c(=O)c2C(c2cccc(O)c2)N1Cc1ccc(F)cc1 (stereo not given) | / | / | -4% | / | -8%
COc1cccc(CNC(=O)c2ccc(-n3c(C)cc4c3CCC(C)C4)cc2)c1 (stereo not given) | / | / | i | / | -14%
CCCCC/C=N/NC(=O)c1[nH]c2ccc([N+](=O)[O-])cc2c1C | 57% | 10µM* | -18% | ? | -6%
CC1C(=O)Nc2ccc(S(=O)(=O)N3CCCCC3)cc2NC1=O (stereo not given) | / | / | -8% | / | -11%
C/C(=N\NS(=O)(=O)c1ccc([N+](=O)[O-])cc1)c1ccc2c(c1)OCO2 | 2% | 5.9µM* | -21% | 40% | -8%
CC(=O)Oc1c(/C=C(\C#N)C(N)=O)[nH]c2ccccc12 | 8% | -15% | / | 10µM* | /
COC1=C(OC)C(=O)C(Sc2ccc3ccccc3c2)=CC1=O | 13µM* | / | -8% | / | -4%
CCN1CCN(c2ncc3c(n2)CCN(Cc2ccccc2C)C3)CC1 | / | / | -16% | / | -16%
O=C(CSCc1ccco1)c1ccc(Cl)s1 | / | 12µM* | / | 103% | /
Cc1ccc(CNC(=O)CCCc2nnc3n(CC(C)C)c(=O)c4sccc4n23)cc1 | / | / | -10% | / | -4%
Cc1nn(C)c(C)c1CN(C)C(=O)c1cc2n(n1)C(C(F)(F)F)CC(c1cccs1)N2 (stereo not given) | 2% | 9.3µM* | / | ? | -21%
COc1ccc(OCCn2cc(C=O)c3ccccc32)cc1 | -8% | ? | -13% | 51% | -12%
COc1ccc(C(C[N+](=O)[O-])c2c(-c3ccccc3)cc3ccccn23)cc1OC (stereo not given) | -9% | ? | -18% | ? | -6%
